Reference: PubChem BioAssay AID1159580 (chemical genetic matrix, 2015)
The campaign covered roughly 5,500 compounds. About 2,000 (36%) were called active. Roughly 18% stayed inconclusive and do not appear here. Rule as the data show it: active = normalized growth mostly below about 0.91 (no sharp cut-off); inconclusive = no clear call, values can overlap the other calls; inactive = mostly above about 0.92. This is one part of the list.

Assay: chemical genetic growth profiling, strain panel (AID 1159580);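 also: tested at 20 µM; growth read once vehicle control cultures reached saturation at 30 °C; 1 = growth at the plate median or of vehicle wells; lower values mean less growth of the strain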
Settings: S. cerevisiae deletion strains, growth OD

Measured: normalized growth

C[C@H]1CC[C@@H](C(C)(C)O)CC2=C1CC[C@@H]2C
active: locus YDR195W, strain ref2 0.822 | locus YDR392W, strain spt3, hits give low values 0.552 | locus YHR030C, strain SLT2, hits give low values 0.819 | locus YHR079C, strain IRE1, hits give low values 0.767 | locus YLR113W, strain HOG1, hits give low values 0.764 | locus YLR262C, strain YPT6 (second series), hits give low values 0.841 | locus YOR231W, strain MKK1, hits give low values 0.849 | locus YPL256C, strain CLN2, hits give low values 0.796
inactive: locus YAL021C, strain ccr4, hits give low values 1 | locus YAL026C, strain drs2, hits give low values 0.984 | locus YAL030W, strain snc1, hits give low values 0.995 | locus YBL061C, strain skt5, hits give low values 0.985 | locus YBR009C, strain hhf1, hits give low values 0.914 | locus YBR023C, strain chs3, hits give low values 0.959 | locus YBR171W, strain sec66, hits give low values 0.978 | locus YBR231C, strain swc5, hits give low values 1.01 | locus YBR279W, strain paf1, hits give low values 0.996 | locus YCL011C, strain gbp2, hits give low values 0.982 | locus YCL016C, strain dcc1, hits give low values 0.976 | locus YCL061C, strain MRC1, hits give low values 0.995 | locus YCL069W, strain vba3, hits give low values 0.997 | locus YCR088W, strain abp1, hits give low values 0.993 | locus YDL005C, strain med2, hits give low values 0.998 | locus YDL040C, strain nat1, hits give low values 0.983 | locus YDR001C, strain nth1, hits give low values 0.988 | locus YDR069C, strain doa4, hits give low values 0.981 | locus YDR137W, strain rgp1, hits give low values 0.91 | locus YDR159W, strain sac3, hits give low values 0.912 | locus YDR297W, strain sur2, hits give low values 0.988 | locus YDR334W, strain swr1, hits give low values 1.01 | locus YDR335W, strain msn5, hits give low values 0.992 | locus YEL003W, strain gim4, hits give low values 0.984 | locus YEL037C, strain rad23, hits give low values 0.994 | locus YEL061C, strain CIN8 (second series), hits give low values 1 | locus YER015W, strain faa2, hits give low values 1.01 | locus YER016W, strain bim1, hits give low values 0.967 | locus YER111C, strain swi4, hits give low values 0.984 | locus YER155C, strain BEM2 (second series), hits give low values 0.927 | locus YFR010W, strain ubp6, hits give low values 0.962 | locus YGL167C, strain pmr1, hits give low values 0.985 | locus YGL173C, strain kem1, hits give low values 0.961 | locus YGL227W, strain vid30, hits give low values 0.999 | locus YGL240W, strain doc1, hits give low values 0.934 | locus YGL253W, strain hxk2, hits give low values 1 | locus YHR013C, strain ard1, hits give low values 0.999 | locus YHR027C, strain rpn1, hits give low values 0.994 | locus YHR142W, strain chs7, hits give low values 0.884 | locus YJL092W, strain hpr5, hits give low values 0.995 | locus YJL095W, strain BCK1 (second series), hits give low values 0.99 | locus YJL095W, strain BCK1, hits give low values 0.9 | locus YJL115W, strain asf1, hits give low values 0.994 | locus YJL129C, strain trk1, hits give low values 0.983 | locus YJL154C, strain vps35, hits give low values 0.992 | locus YJL164C, strain tpk1, hits give low values 0.965 | locus YJL166W, strain qcr8, hits give low values 0.948 | locus YJL187C, strain SWE1, hits give low values 0.987 | locus YJR066W, strain TOR1, hits give low values 0.92 | locus YKL160W, strain elf1, hits give low values 0.979 | locus YKR026C, strain gcn3, hits give low values 0.97 | locus YKR091W, strain srl3, hits give low values 0.993 | locus YLL001W, strain dnm1, hits give low values 0.991 | locus YLL026W, hits give low values 0.978 | locus YLL041C, strain sdh2, hits give low values 0.993 | locus YLR027C, strain aat2, hits give low values 0.979 | locus YLR221C, strain rsa3, hits give low values 0.924 | locus YLR258W, strain gsy2, hits give low values 0.971 | locus YLR320W, strain mms22, hits give low values 0.896 | locus YLR342W, strain FKS1, hits give low values 0.989 | locus YLR357W, strain rsc2, hits give low values 0.893 | locus YLR370C, strain arc18, hits give low values 0.987 | locus YLR384C, strain iki3, hits give low values 0.995 | locus YML120C, strain ndi1, hits give low values 0.972 | locus YMR058W, strain fet3, hits give low values 0.993 | locus YMR125W, strain sto1, hits give low values 0.977 | locus YMR129W, hits give low values 0.986 | locus YMR205C, strain PFK2, hits give low values 0.896 | locus YMR231W, strain pep5, hits give low values 0.999 | locus YNL071W, strain lat1, hits give low values 0.952 | locus YNL183C, strain NPR1, hits give low values 0.869 | locus YNL209W, strain ssb2, hits give low values 0.995 | locus YNL248C, strain rpa49, hits give low values 0.983 | locus YNL322C, strain KRE1 (second series), hits give low values 0.987 | locus YNR049C, strain mso1, hits give low values 0.995 | locus YOR001W, strain rrp6, hits give low values 0.958 | locus YOR070C, strain gyp1, hits give low values 0.978 | locus YOR080W, strain dia2, hits give low values 1 | locus YOR083W, strain WHI5, hits give low values 0.975 | locus YOR106W, strain vam3, hits give low values 0.972 | locus YOR265W, strain rbl2, hits give low values 0.983 | locus YOR270C, strain vph1, hits give low values 0.97 | locus YOR290C, strain snf2, hits give low values 0.925 | locus YPL051W, strain arl3, hits give low values 0.979 | locus YPL078C, strain atp4, hits give low values 0.986 | locus YPL106C, strain sse1, hits give low values 0.889 | locus YPL240C, strain hsp82, hits give low values 1.01
